Source: PubChem BioAssay AID449762 (Southern Research Specialized Biocontainment Screening …, 2010)
Screen size: about 330,000 compounds; about 1,900 (0.58%) were called active. Inconclusive results (about 4%) are left out. The list is a sample of the results. Measured potencies and affinities stand elsewhere. A number with no mark means an inactive call. Cut-off read from the data, not from the text of the source: inconclusive = inhibition above about 70% without an active follow-up result; inactive = below that.

experiment: M. tuberculosis growth inhibition, HTS (AID 449762);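 note: bacterial growth assessed after seven days of incubation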; settings: M. tuberculosis H37Rv growth inhibition, 7H9 media; at 25 µM; stronger effect = higher value

| Structure (SMILES) | inhibition [%] |
| --- | --- |
| O=C(CCSc1nnc2ccccn12)Nc1ccc2c(c1)OCO2 | -0.07 |
| COc1ccc(OC)c(S(=O)(=O)Nc2cc(Cl)cc(Cl)c2)c1 | -2.29 |
| CN1/C(=C\C(=S)NC(=O)c2ccccc2Cl)C(C)(C)c2ccccc21 | -5.96 |
| CC(C)C(=O)NC(=S)/C=C1/N(C)c2ccccc2C1(C)C | 2.15 |
| Cc1cccc(NS(=O)(=O)c2csc(C(N)=O)c2)c1C | -0.04 |
| Cc1ccc(CC(=O)Nc2cc(C)ccn2)cc1 | 3.78 |
| CC1Sc2ccc(S(=O)(=O)CCC(=O)Nc3ccccc3Cl)cc2NC1=O (stereo not drawn) | 0.85 |
| CCOC(=O)C1CCN(CC(O)COc2ccc(C(=O)CC)cc2)CC1 (stereo not drawn) | -15.2 |
| CCOC(=O)C1CCN(CC(O)COc2ccc(C(C)=O)cc2)CC1 (stereo not drawn) | -0.99 |
| COC(=O)c1ccc(CNC(=O)COC(=O)c2cccs2)cc1 | 12.5 |
| COc1ccc(/C=C2\N=C(C)N(c3ccc4ccccc4c3)C2=O)cc1OC | 4.18 |
| COc1ccccc1-c1nnc(NC(=O)c2ccc(S(=O)(=O)N3CCOCC3)cc2)o1 | 43.3 |
| COc1cc(-c2nnc(NC(=O)c3ccc(S(=O)(=O)N4CCOCC4)cc3)o2)cc(OC)c1OC | 5.07 |
| CCCN(CC(=O)Nc1ccccc1OC)C(=O)c1ccccn1 | 0.49 |
| C=CCN1C(=O)c2ccc(C(=O)N(C)CC(=O)Nc3cccc(F)c3)cc2C1=O | 0 |
| CCOC(=O)c1c(C)[nH]c(C(=O)OCC(=O)NCc2ccc(OC)c(OC)c2)c1C | 3.95 |
| COc1ccc(C)cc1Nc1n[n+](-c2ccccc2)c(-c2cc(OC)c(OC)cc2Br)s1 | 62.1 |
| COc1ccc(C)cc1Nc1n[n+](-c2ccccc2)c(-c2cccc(Cl)c2Cl)s1 | 60 |
| COC(=O)C1=C(C(=O)OC)[C@@H]2N(C)c3ccc(OC)cc3[C@@]23C[C@@H](C(=O)OC)N(C(=O)CC(C)C)C3=N1 | -3.14 |
| O=C(C1=C(O)C(=O)N(Cc2ccco2)C1c1ccccc1F)c1cccs1 (stereo not drawn) | 12.7 |

| Structure (SMILES) | inhibition [%] |
| --- | --- |
| Cc1cc(C)n(-c2ccc(F)cc2CN2CCN(C3CCCC3)C(CCO)C2)n1 (stereo not drawn) | 8.29 |
| C=C(C)C1CC=C(CN2CCC(O)CC2)CC1 (stereo not drawn) | -0.8 |
| C=C(C)C1CC=C(CN2CC(C)OC(C)C2)CC1 (stereo not drawn) | -4.9 |
| CCOC(=O)c1c(/N=C/N(C)C)sc(/C=N/Nc2ccccc2)c1-c1ccc(Cl)cc1 | 69 |
| CCOC(=O)c1c(/N=C/N(C)C)sc(/C=N/Nc2ccccc2)c1-c1ccccc1 | 4.1 |
| CN(CC(=O)NCc1ccccc1)S(=O)(=O)c1cnc[nH]1 | 2.4 |
| Cc1cc(C)cc(OCC(=O)OCC(=O)NC2CCCCCC2)c1 | 2.47 |
| CSc1ncnc2c1cnn2-c1ccc(C)cc1C | 6.4 |
| Cc1ccc(-n2ncc3c(SCC(=O)Nc4cc(C)on4)ncnc32)c(C)c1 | -4.04 |
| O=C(NCc1cccnc1)C1CCCN(S(=O)(=O)c2ccc(Cl)cc2)C1 (stereo not drawn) | -6.29 |
| O=[N+]([O-])c1cc(-c2nnc(N3CCOCC3)c3ccccc23)ccc1N1CCOCC1 | 0.47 |
| Cc1ccc(NC(=O)CCc2c[nH]c3ccccc23)nc1 | 1.19 |
| Cc1ccnc(NC(=O)CCCc2c[nH]c3ccccc23)c1 | -0.54 |
| O=C(CN(C(=O)CSc1nc2ccccc2o1)c1ccccc1)NC1CCCCC1 | -0.41 |
| CNc1c(C(=O)O)ccc2c1C(=O)c1ccccc1C2=O | 9.33 |
| COc1ccc2c(c1O)C(=O)c1ccccc1C2=O | -7.89 |
| CCc1nc(SCC(=O)Nc2ccnc3ccccc23)n[nH]1 | -7.48 |
| Cc1cc(=O)oc2cc(Oc3ccc([N+](=O)[O-])cc3[N+](=O)[O-])ccc12 | 50.5 |
| Cc1c(C)c2ccc(Oc3ccc([N+](=O)[O-])cc3C(F)(F)F)c(C)c2oc1=O | 7.78 |
| CN(c1ccccc1)S(=O)(=O)c1ccc(C(=O)OCC(=O)NC(N)=O)cc1 | 1 |

| Structure (SMILES) | inhibition [%] |
| --- | --- |
| COc1ccc(-c2c(C(=O)O)c(C(=O)O)c3n2CCC3)cc1 | 0.3 |
| Cc1ccc(CSc2ncn(-c3ccccc3)n2)cc1 | -2.76 |
| CC(C)(C)c1ccc(NC(=O)CCNC(=O)c2ccco2)cc1 | 1.96 |
| Cc1cc(C)c(S(=O)(=O)Nc2ccc(Cl)cn2)c(C)c1 | 2.9 |
| CCN(CC(=O)Nc1ccccc1OC)C(=O)CCOc1ccc(C(C)(C)C)cc1 | -2.92 |
| O=[N+]([O-])c1cc(S(=O)(=O)N2CCCCC2)ccc1NCCN1CCOCC1 | -0.42 |
| CCC(=O)Nc1cccc(-c2ccc(N3CCCCC3)nn2)c1 | 2.67 |
| O=C(Nc1cccc(-c2ccc(N3CCCCC3)nn2)c1)C(F)(F)F | 5.09 |
| COc1cccc(C(=O)/C=C/Nc2ccc(S(=O)(=O)Nc3nc(C)cc(C)n3)cc2)c1 | 1.1 |
| FC(F)(F)c1cc(CCN2C(=S)NC[C@@H]2c2ccccc2)cc(C(F)(F)F)c1 | -1.12 |
| O=C1NC[C@H](c2ccccc2)N(CCc2cc(C(F)(F)F)cc(C(F)(F)F)c2)C1=O | 2.8 |
| CN(C)S(=O)(=O)c1cccc(NC(=O)c2ccc(OC(F)(F)F)cc2)c1 | 5.44 |
| O=C(O)C1=C[C@H](c2coc3ccccc3c2=O)C[C@H](OCCCCO)O1 | -1.88 |
| CCOC(=O)N1CCN(C(=O)/C(=C/c2ccc(OC)cc2)NC(=O)c2ccccc2)CC1 | 1.93 |
| O=C(CN1CCC(C(O)(c2ccccc2)c2ccccc2)CC1)Nc1cc(Cl)ccc1Cl | 54.5 |
| Cc1cc(Cl)ccc1NC(=O)CN1CCC(C(O)(c2ccccc2)c2ccccc2)CC1 | 46 |
| COCCCNC(=O)c1ccc(-c2csc(C)n2)cc1 | 2.89 |
| Cc1ccc(NC(=O)CN2CCOCC2)cc1S(=O)(=O)N1CCCCC1 | -0.79 |
